Screens (PubChem)
In the library only some 4% were active in any assay of this set; here they are far more common.
Peg3 prom inh – Peg3 promoter-driven luciferase inhibitors, primary screen, cell-based, HeLa, luciferase luminescence | AID 588405, 2011 | HeLa PEG-Prom luciferase reporter, overnight | inhibition, % at 20 µM | 360,000 compounds, 1.7% hits;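 active = inhibition of at least 50% at 20 µM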
HIF-2a inh – HIF-2a reporter inhibitors, primary screen, luminescence, 786-0 RCC cells. 786-0 RCC cells HIF-2a reporter, luciferase luminescence, overnight. inhibition, % at 18.8 µM. 360,000 compounds, 0.72% hits;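 active = inhibition of the luminescence signal of 40% or more relative to plate controls, in a single-dose primary screen at 18.75 µM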
TROY NFkB inh – inhibitors of TROY-driven NF-kB signaling, primary screen, Q293 LMP1-TROYcd cells, NF-kB luciferase, uHTS; Q293 LMP1-TROYcd NF-kB luciferase reporter, 4 h; inhibition, % at 10 µM; 360,000 compounds, 0.98% hits; AID 1347056, 2019;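 active = compounds whose plate-normalised and pattern-corrected inhibition of the luciferase reporter signal at the single screening dose is 50% or more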
EBV LMP1 NFkB – EBV LMP1-driven NF-kappaB luciferase reporter inhibitors, primary screen, cell-based, luminescence, single point | 350,000 compounds, 0.69% hits | AID 504558, 2011 | inhibition, % at 12.5 µM | LMP1-induced NF-kappaB luciferase reporter cells; in the data active = inhibition above about 41%;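 note: 0% = neutral control wells and 100% = reference inhibitor control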
TWEAK-Fn14 inh – inhibitors of TWEAK-Fn14 signaling, primary screen, luciferase reporter cells, uHTS; AID 1159606, 2016; TWEAK-stimulated Fn14 reporter cells, luciferase luminescence, 8 h; 360,000 compounds, 2% hits; inhibition, % at 10 µM; in the data active = inhibition above about 50%
MITF TRPM1 inh – inhibitors of MITF-dependent TRPM1 promoter reporter, primary screen, cell-based, SK-MEL-5, single point, luciferase; SK-MEL-5 TRPM1 promoter luciferase, 24 h; inhibition, % at 12.5 µM; 330,000 compounds, 0.83% hits; AID 488899, 2010;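 active = mean inhibition across replicates of 60% or more, whatever share of single replicates reaches that level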
Active calls of the source: *; / = not tested or not shown.

SMILES | Peg3 prom inh | HIF-2a inh | TROY NFkB inh | EBV LMP1 NFkB | TWEAK-Fn14 inh | MITF TRPM1 inh
COc1ccc(NC(=O)C[C@H]2C(=O)N(CCc3ccccc3)C[C@@H]2c2ccc(OC)cc2)cc1 | -53 | -49 | -14 | 44* | -2 | /
Cc1cccc(NC(=O)COC(=O)CN2C(=O)c3ccccc3C2=O)c1 | -5 | 5 | 10 | -1 | 3 | /
Cc1[nH]n(-c2ccccc2)c(=O)c1N=Nc1nccs1 | -15 | -108 | -22 | 6 | 14 | 2
Cc1onc(-c2ccc3c(c2)OCO3)c1-c1ccc2[nH]ccc2c1 | 32 | 25 | 21 | -8 | 62* | 25
C/C(=N\NC(=O)COc1ccccc1-c1ccccc1)c1cccnc1 | 29 | 7 | 30 | 2 | 8 | -2
Clc1ccccc1-c1ccc2ncnc(NCc3ccc4c(c3)OCO4)c2c1 | 20 | 0 | 10 | 3 | -7 | -11
CCNC1CCC(Nc2ccnc3cc(Cl)ccc23)CC1 (stereo not given) | 25 | -24 | -1 | -13 | 2 | 25
CC1(C(=O)NS(=O)(=O)c2ccccc2Cl)CCN1C(=O)c1ccccc1 (stereo not given) | -5 | 12 | -1 | / | -14 | /
c1ccc(N2CCN(c3nc(NCc4ccco4)c4ccccc4n3)CC2)cc1 | -2 | -69 | -32 | 18 | -5 | -27
COc1cc(C2C(C#N)=C(C)NC3=C2C(=O)c2ccccc23)cc(OC)c1OC (stereo not given) | 23 | -4 | 6 | 13 | 5 | 77*
COc1cccc2sc(N(CCCN(C)C)C(=O)c3ccc(S(=O)(=O)N4CCc5ccccc5C4)cc3)nc12 | 85* | 13 | -48 | / | -22 | 47
C#CCN(C[C@H]1[C@H](OC(=O)Nc2cccs2)[C@H](OC(=O)Nc2cccs2)C[C@H]2C(=O)N(c3ccccc3)C(=O)[C@@H]12)S(=O)(=O)c1ccc(C)cc1 | 8 | 2 | 10 | 0 | 2 | /
CCc1c(C)nc2ccc(Br)cc2c1SCCC#N | 18 | 23 | 48 | 26 | 79* | -8
c1ccc(CCNCCCOc2cccc3ccccc23)cc1 | 50* | 12 | -13 | -3 | -12 | -2
O=Nc1ccc(NO)c2ccccc12 | -23 | 0 | 36 | -43 | 71* | /
COc1ccccc1C1/C(=C(/O)c2cnn(-c3ccccc3)c2C)C(=O)C(=O)N1CCN(C)C (stereo not given) | 13 | 6 | 6 | -2 | 21 | -23
O=C(NCc1ccccc1)c1cc(C2COCCN2C(=O)C/C=C/c2ccccc2)on1 (stereo not given) | 8 | 9 | -17 | / | 15 | /
CC(C)CCN1CCN(Cc2cc(F)ccc2-n2cccn2)CC1CCO (stereo not given) | 12 | 11 | 7 | -1 | -12 | -2
O=c1[nH]c(C2CCN(S(=O)(=O)c3cccc(C(F)(F)F)c3)CC2)nc2c1nnn2Cc1cccc(F)c1 | 51* | 22 | 23 | -17 | 11 | 8
CCOC(=O)c1cc(S(=O)(=O)NC2CCC(C)CC2)cn1C (stereo not given) | 6 | 4 | 4 | 5 | -1 | -2
O=Cc1cc(CCC(=O)O)ccc1O | -2 | -7 | 12 | 53* | -4 | -6
Cc1ccc(NC(=O)c2cc(=O)c3ccccc3o2)cc1S(=O)(=O)N1CCCCC1 | 42 | 15 | 57* | 2 | -18 | 17
O=C(CSc1nnc(SCc2ccccc2)s1)N/N=C/c1c(Cl)cccc1Cl | -85 | -67 | -34 | 13 | 3 | -3
CCN(CC)c1ccc(/C=N/NC(=O)c2ccco2)cc1 | -120 | -122 | 16 | -4 | 64* | -9
CSc1nc(N)nc2c1ncn2CC(=O)N1CCN(Cc2c(C)cc(C)cc2C)CC1 | 1 | 15 | 16 | 38 | 2 | 29
SMILES | Peg3 prom inh | HIF-2a inh | TROY NFkB inh | EBV LMP1 NFkB | TWEAK-Fn14 inh | MITF TRPM1 inh
COc1ccc2sc(-c3ccc(S(C)(=O)=O)cc3)c(C#CCO)c2c1 | -2 | -160 | 46 | -12 | 77* | -21
COc1ccc(Cl)cc1C(=O)NNC(=O)CNC(=O)c1ccc(C)s1 | 21 | 25 | 5 | 2 | -10 | 21
Nc1c(C(=O)OCC(=O)Nc2cccc([N+](=O)[O-])c2)[nH]c(=O)[nH]c1=O | -3 | 15 | 11 | 3 | 20 | 6
COc1ccc(N2CC(C(=O)NC3CCSC3=O)CC2=O)cc1 (stereo not given) | -14 | 3 | -4 | -3 | -2 | 13
COc1cc(/C=C2\SC(=S)N(CC(=O)NC3=NCCS3)C2=O)cc(OC)c1OC | 1 | 13 | 12 | 0 | -3 | 6
O=C(NCCCNC(=O)c1ccco1)c1ccc(Cl)cc1 | 5 | -25 | 61* | -1 | 70* | -9
O=C(Nc1ccc2nc(-c3ccco3)c(-c3ccco3)nc2c1)NC1CC1 | -43 | -48 | 4 | -3 | 73* | -46
CC1(C)CC(=O)C=C(c2ccc(Oc3ccccc3)cc2)C1=O | -15 | -39 | -30 | -2 | -10 | /
COC(=O)c1cn(C(=O)OC)c2ccccc12 | -1 | 14 | -2 | -8 | 3 | -11
O=C(Nc1ccc(Cl)c(Cl)c1)C1C2C=CC3(O2)C1C(=O)N(CCN1CCCCC1)C3C(=O)NC1CCCCC1 (stereo not given) | 11 | -10 | -6 | -8 | 1 | -9
N=c1n(CCCOc2ccc(Br)cc2)c2ccccc2n1CC(N)=O | 60* | 7 | 7 | -23 | -6 | -13
Cc1ccc(/C=N/Nc2ccc3ccccc3n2)o1 | -21 | 8 | 24 | 10 | 86* | 25
C=CCC[C@@H](Cc1ccc(F)cc1)C(=O)OC[C@@H](Cc1c[nH]c2ccccc12)NC(=O)[C@H](CC=C)CC(=O)N(CCO)Cc1ccccc1 | 52* | 6 | 33 | 9 | 58* | 10
O=C(COc1ccccc1)NNc1nc2ccccc2s1 | -7 | -20 | 85* | -9 | 70* | 4
CN(CC(=O)Nc1cccc(F)c1)C(=O)c1cc(-c2cccs2)nn1-c1ccccc1 | 56* | 9 | 16 | -1 | 8 | 12
O=C(CSc1ncnc2c1nnn2Cc1ccccc1)NC1CCCC1 | 5 | 17 | 17 | 5 | 9 | -9
COc1cc2ccccc2ccc1=NO | -30 | 5 | 22 | 38 | 62* | 9
Cc1c(C(=O)O)nn(-c2cccc(C(F)(F)F)c2)c(=O)c1C#N | 4 | 14 | 14 | -9 | -1 | 14
COc1ccc(C)cc1NC(=O)NC1CCCc2ccccc21 (stereo not given) | 55* | 11 | -5 | 4 | -11 | 10
